High-throughput results: PubChem BioAssay, National Center for Advancing Translational Sciences (NCATS)
Six1-Eya2 inh = qHTS Assay for Inhibitors of the Six1/Eya2 Interaction. AlphaScreen GST-Six1/His-Eya2 binding, biochemical; hits give low values. hit rate 0.56% among 360,000. activity change, % (test concentration not listed). AID 651725, 2012; in the data active = activity change below about -65%; inconclusive = mostly about -30% to -63%; also: % is scaled to controls: 0 for no effect and ±100 for the full control effect
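Compounds are tested against tagged Six1 and Eya2 proteins bridged by glutathione donor and nickel acceptor beads; after a one-hour incubation at 37 °C without light, AlphaScreen emission is recorded.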
BAZ2B block = qHTS Assay for Inhibitors of BAZ2B; Bromodomain adjacent to zinc finger domain protein 2B (Homo sapiens), Q9UIF8; AlphaScreen BAZ2B-H3K14Ac peptide displacement; Potency, µM (doses to about 114 µM), for the others: top-dose activity change, negative = inhibition, hits mostly inhibitors; hit rate 4.4% among 360,000; AID 504333, 2011; also: potency is read from the fitted curve at half-maximal effect; % is scaled to controls: 0 for no effect and ±100 for the full control effect; nearly all actives have a fitted effect of over 60% in size
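Multi-concentration screen (max 110 uM) measuring displacement of acetylated histone H3 peptide from BAZ2B by AlphaScreen, using 50 nM protein, 50 nM peptide and 10 ug/mL streptavidin donor plus Ni-chelate acceptor beads.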
CtBP-E1A blk = qHTS Assay for Inhibitors of the CtBP/E1A Interaction. hit rate 0.49% among 340,000. CtBP / adenovirus E1A interaction (AlphaScreen). AlphaScreen GST-E1A/His-CtBP binding, 1536-well; hits give low values. AID 651724, 2012. activity change, % (no concentration beside the values); in the data active = activity change below about -65%; inconclusive = mostly about -30% to -63%; also: % is scaled to controls: 0 for no effect and ±100 for the full control effect
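AlphaScreen with 125 nM GST-E1A and 125 nM His-CtBP (5X stocks) in Tris pH 8.0, 300 mM NaCl, BSA, Tween 20, TCEP. Compounds preincubated 2 h at 37 deg C, then glutathione donor/nickel acceptor beads added for 1 h at 37 deg C in dark.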
G9a inh = qHTS Assay for Inhibitors of Histone Lysine Methyltransferase G9a. G9a H3K9 monomethylation, AlphaScreen, 2 h. Histone-lysine N-methyltransferase EHMT2 (Homo sapiens), Q96KQ7. Potency, µM (top dose mostly 102 µM), inactives show at the highest dose activity, negative = inhibition, most hits filed as inhibitors. hit rate 8.8% among 350,000; also: potency is read from the fitted curve at half-maximal effect; % is scaled to controls: 0 for no effect and ±100 for the full control effect; nearly all actives have a fitted effect of over 75% in size
Target sequence (Q96KQ7 913-1193 limits assumed): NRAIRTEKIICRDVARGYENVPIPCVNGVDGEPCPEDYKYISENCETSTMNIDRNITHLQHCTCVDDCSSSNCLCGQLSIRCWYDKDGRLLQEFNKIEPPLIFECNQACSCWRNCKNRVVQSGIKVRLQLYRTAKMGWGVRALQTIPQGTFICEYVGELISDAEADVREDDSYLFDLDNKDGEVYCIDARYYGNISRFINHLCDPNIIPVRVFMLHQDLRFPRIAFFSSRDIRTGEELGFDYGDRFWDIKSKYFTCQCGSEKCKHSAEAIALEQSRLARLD
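Quantitative HTS format: methyltransferase activity on a biotin-tagged H3K9 peptide is measured by AlphaScreen, using a rabbit anti-monomethyl-H3K9 antibody with streptavidin donor and anti-IgG acceptor beads. Final levels are 20 nM enzyme, 500 nM peptide, 20 uM SAM; 2 h RT.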
JMJD2A Tudor inh = qHTS Assay for Inhibitors of JMJD2A-Tudor Domain; AlphaScreen JMJD2A-Tudor / H3K4me3 peptide binding; Potency, µM (top dose mostly 114 µM), inactives show at the top dose activity change, negative = inhibition, usual class: inhibitors; AID 504339, 2011; Lysine-specific demethylase 4A (Homo sapiens), O75164; hit rate 4.4% among 390,000; also: potency is read from the fitted curve at half-maximal effect; % is scaled to controls: 0 for no effect and ±100 for the full control effect; nearly all actives have a fitted effect of over 50% in size
HP1b chromo inh = HTS for Inhibitors of HP1-beta Chromodomain Interactions with Methylated Histone Tails. AlphaScreen HP1-beta / biotin-H3K9me3 peptide binding. Potency, µM (titrated, usually from 114 µM), without a hit: at the highest dose activity change, negative = inhibition, actives largely listed as inhibitors. hit rate 0.56% among 390,000. AID 540317, 2011; also: potency is read from the fitted curve at half-maximal effect; nearly all actives have a fitted effect of over 70% in size
Target sequence (P83916 whole entry, looked up): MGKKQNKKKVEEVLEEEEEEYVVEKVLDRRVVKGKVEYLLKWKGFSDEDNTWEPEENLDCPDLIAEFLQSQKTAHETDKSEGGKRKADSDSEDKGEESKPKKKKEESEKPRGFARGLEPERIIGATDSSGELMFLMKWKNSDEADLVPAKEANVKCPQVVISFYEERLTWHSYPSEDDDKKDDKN
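HP1-beta protein (50 nM final) preincubated 30 min at room temperature with biotinylated H3(1-18)K9me3 peptide (50 nM) in PBS pH 7.4, 0.01% Tween-20, then compound added for 30 min. AlphaScreen streptavidin donor/nickel chelate acceptor beads (10 ug/mL final), 30 min dark, luminescence read.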
* hit, by the source's call; u = inconclusive; x = not tested or not shown; [ ] = remark or other dose. An excerpt weighted towards active compounds, which were near 10% of everything screened. Unless noted, calls follow the shape of the dose curve; as a rule, active = well fitted inhibition curve with a large enough effect; inconclusive = small, poorly fitted or top-dose-only effect; inactive = no such curve, though single readings can be large or run the other way.

SMILES | Six1-Eya2 inh | BAZ2B block | CtBP-E1A blk | G9a inh | JMJD2A Tudor inh | HP1b chromo inh
CCn1c(O)c(C2=c3ccccc3=NC2=O)c2cc(Br)ccc21 | -9.6 | -35.3% | 5.2 | u | -18.9% | 7.4%
CC(=O)CC1c2cc(F)ccc2C=C(c2ccsc2)N1c1ccc(-c2cccnc2)cc1 (centres undefined) | 14.4 | x | 7.5 | x | x | x
CCOc1ccc2c(c1)[C@@H]1C=CC[C@@H]1[C@H](c1ccccc1Cl)N2 | x | 28.2µM* | x | 11.2µM* | 44.7µM* | u
COc1ccc(C)cc1NC(=O)C1CCN(S(=O)(=O)Cc2ccccc2)CC1 | x | -1.4% | x | -9.7%[59 µM] | -16.9% | 3.3%
C=CCOc1c(Cl)cc(CNCCC)cc1Cl | 5.0 | 2.8% | -0.5 | u | -5.6%[57.1 µM] | 23.6%
CC(Sc1cn(CCNC(=O)c2ccccc2F)c2ccccc12)c1ccccc1 (centres undefined) | x | -13.7% | x | 24.0%[59 µM] | -9.0% | 25.8%
COc1cccc(Nc2ncnc3sccc23)c1 | -1.4 | 12.8% | 3.8 | -7.8% | -1.4% | 39.3%
NC(CSCC(=O)O)C(=O)O (centres undefined) | x | x | x | -25.3%[59 µM] | x | x
O=C(COc1ccccc1F)Nc1c(C(=O)Nc2cccc(F)c2)oc2ccccc12 | x | -2.1% | x | -31.3%[59 µM] | 5.0% | 46.8%
COc1cc(/C=N/Nc2ccc(C(=O)O)cc2)cc(OC)c1OC | -10.1 | -3.7% | 0.2 | 50.1µM* | -6.7% | 44.6%
O=C(Cn1ccn(-c2ccc(F)cc2)c(=O)c1=O)Nc1ccc(F)cc1 | x | -2.4% | x | 3.3%[59 µM] | -1.3% | 29.3%
O=c1[nH]c(=O)c2[nH]c(=S)[nH]c2[nH]1 | -17.8 | x | -9.5 | x | 2.51µM* | 10µM*
NC(=O)C1CCN(Cc2ccc(OCc3ccccc3)cc2)CC1 | -15.2 | 56.2µM* | -1.6 | 10µM* | 3.55µM* | u
Cc1cccc2sc(NNC(=O)C3COc4ccccc4O3)nc12 (centres undefined) | -2.2 | -29.2% | -0.8 | 17.8µM* | -31.7% | 17.9%
O=C(NNC(=S)Nc1ccccc1Cl)c1ccccc1Br | -2.9 | -14.2% | 6.4 | 39.8µM* | -21.9% | 12.2%
C[C@H](CO)N1C[C@H](C)[C@@H](CN(C)C(=O)Nc2ccccc2)Oc2ccc(NC(=O)c3ccncc3)cc2C1=O | 19.6 | x | 0.0 | x | -9.1% | 18.3%
COc1ccccc1C1C2=C(N=C3SCC(=O)N31)c1ccccc1CC2 (centres undefined) | 4.8 | u | -3.8 | u | -26.5% | 10.4%
CCOC(=O)C1CCCN(Cc2ccc(OC)c(OCc3ccccc3)c2)C1 (centres undefined) | -2.0 | -38.6% | -4.7 | 44.7µM* | 28.2µM* | u
COc1ccccc1NS(=O)(=O)c1cc(NC(=O)c2ccncc2)ccc1N1CCCC1 | -22.2 | x | 13.8 | 7.94µM* | -36.0% | u
Cc1nn(-c2cccc(Cl)c2)c2nc(-c3cccnc3)cc(C(F)(F)F)c12 | x | 5.2% | x | -4.1%[59 µM] | 13.8% | 55.0%
O=C(Nc1ccc(C(F)(F)F)cc1)c1ccccc1Br | 21.9 | -0.1% | 13.1 | 1.6% | 35.5µM* | -6.4%
O=C(Cn1nnc(-c2ccccc2)n1)N/N=C/c1cccc([N+](=O)[O-])c1 | 0.0 | -4.4% | 0.0 | 3.6% | -14.6% | 28.4%
CC(C)NS(=O)(=O)c1ccc2[nH]c3nc(SCC(=O)Nc4ccc(F)c(F)c4)nnc3c2c1 | x | x | x | x | -23.1% | 36.4%
Fc1ccc(N=c2ssnc2Cl)c(F)c1 | -20.0 | 50.1µM* | 10.0 | 1.58µM* | 22.4µM* | 5.62µM*
O=S(=O)(NC1CCCC1)c1ccc(S(=O)(=O)NC2CCCC2)cc1 | 3.7 | -4.1% | 6.5 | 12.0% | -4.1% | 36.8%
SMILES | Six1-Eya2 inh | BAZ2B block | CtBP-E1A blk | G9a inh | JMJD2A Tudor inh | HP1b chromo inh
COc1ccccc1NC(=O)CSc1nc2n[nH]c(C)c2c(=N)n1-c1ccccc1Cl | u | -3.8% | -68.6* | 12.4%[59 µM] | -19.2% | 26.9%
COc1cc(Cl)c(C)cc1NC(=O)C1CCCN(c2ncnc3onc(-c4ccc(F)cc4)c23)C1 (centres undefined) | x | 8.3%[57.1 µM] | x | -8.0%[59 µM] | -8.7% | 34.2%
CN1CCN(C(=S)NC(=O)c2ccc(Br)cc2)CC1 | 1.3 | -17.6% | 3.8 | 39.8µM* | -16.6% | 25.3%
CC(=O)Nc1ccc(NC(=O)C(C)OC(=O)c2cccc(S(=O)(=O)N3CCCC3)c2)cc1 (centres undefined) | -0.3 | 1.8% | 11.9 | 39.8µM* | -8.2% | 19.6%
c1ccc(Nc2ccccn2)nc1 | -8.0 | u | u | 0.501µM* | u | 3.8%
O=C(NC(c1ccccc1)c1ccccn1)c1cccc([N+](=O)[O-])c1 (centres undefined) | -7.8 | x | -2.0 | u | -2.4% | 27.8%
CCN1CCN(CC(=O)N2N=C(c3ccc(OC)cc3)CC2c2ccc(OC)cc2)C(=O)C1=O (centres undefined) | -0.3 | -23.4% | 10.7 | 3.9% | 79.4µM* | -5.9%
COc1ccc(/C=C/C(=O)Oc2ccc(/C=N/NC(=O)COc3c(C)cccc3C)cc2)cc1 | x | -1.8% | x | 3.9%[59 µM] | x | x
O=C(Cn1c(-c2cscn2)nc2ccccc21)Nc1ccc2ccccc2c1 | -3.4 | -27.9% | -6.3 | -8.3%[12.7 µM] | u | 13.8%
Nc1c(-c2ccccc2)cnn1-c1cccc(Cl)c1 | 0.0 | 1.1% | 0.0 | 8.9% | 3.4% | 34.7%
CCOC(=O)C1=C(Cn2cnc3ccccc32)NC(=O)NC1c1ccc(OC)cc1 (centres undefined) | 0.2 | 56.2µM* | -5.7 | -0.8% | -18.2% | 2.8%
CCC(CO)Oc1cc(NCc2cccc(Cl)c2)c2ncn(C(C)C)c2c1 (centres undefined) | -14.9 | x | u | x | 25.1µM* | u
Cc1ccc(-n2c(SCc3cc(=O)n4ccsc4n3)nnc2-c2cccnc2)c(C)c1 | -3.3 | 56.2µM* | 7.1 | u | -27.3% | 9.1%
c1ccc(-c2ccc(-c3ccccn3)s2)nc1 | 15.4 | 6.8% | 2.4 | 51.7% | 16.2% | 19.5%
CCCNC(=O)c1ccc(N2CCC3(CC2)CC(c2ccccc2)=NO3)c(NC(=O)c2ccco2)c1 | 0.2 | -3.4% | x | x | -14.1% | 17.9%
CC(C)(C)C(=O)Nc1ccc2c(c1)C(=O)C(=O)c1ccccc1-2 | x | x | x | x | 4.8% | 41.9%
